From PubChem BioAssay
MITF inh: human MITF inhibition, primary screen. O75030. AlphaScreen MITF homodimerization, bead proximity signal. inhibition, % at 2.6 µM. 650,000 compounds, 0.91% hits. AID 1259374; in the data active = inhibition above about 50%
TEAD-YAP block: TEAD-YAP interaction inhibition; HEK-TIYL cells, TEAD-Gal4/YAP UAS-luciferase luminescence; inhibition, % at 9.12 µM; 640,000 compounds, 1.4% hits; AID 1259422; in the data active = inhibition above about 32%
FBW7 act: human FBW7 E3 ligase activation, primary screen. AID 1259310. 650,000 compounds, 0.13% hits. Q969H0. AlphaScreen FBW7–phospho-cyclin E peptide binding, activator screen. normalized activity (activation), % at 26.1 µM; in the data active = normalized activity above about 1.9%;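 also: purified mutant Fbw7 with reduced substrate affinity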
GPR151 activ: activators of human GPR151; Q8TDV0; PathHunter beta-arrestin GPR151 cells, luminescence; activation, % at 11.2 µM; 650,000 compounds, 1% hits; AID 1508602; in the data active = activation above about 4.9%
A number is an active result; 0 = inactive; ! = a repeat was not active. Rows were chosen to be rich in hits. Some 3.5% of all compounds tested hit in one or more screens of this group.

SMILES | MITF inh | TEAD-YAP block | FBW7 act | GPR151 activ
Fc1cccc(Nc2nc(-c3ccccc3F)nc3ccccc23)c1 | 0 | 0 | 0 | 0
COc1cc(C(=O)N2N=C(C)CC2(O)C(F)(F)F)cc(OC)c1OC (stereo not given) | 0 | 60 | 0 | 0
CCOC(=O)C1=C(c2ccc(OC)cc2)NC(=O)NC1c1ccc(Cl)cc1 (stereo not given) | 0 | 0 | 0 | 0
COc1ccc(-n2nc3c(c2NC(=O)c2cccc(Cl)c2)CS(=O)(=O)C3)cc1 | 0 | 0 | 0 | 0
CC(C)NCCCOc1ccc(Cl)cc1Br | 0 | 32 | 0 | 0
Cc1cc(C)cc(NC(=O)c2cnn3ccccc23)c1 | 0 | 0 | 0 | 0
COc1ccccc1N=C1NN=C(c2ccccc2OC)CS1 | 0 | 0 | 0 | 0
CC12CCC(C(=O)Nc3ccc(Cl)cc3)(CC1=O)C2(C)C (stereo not given) | 0 | 0 | 0 | 0
O=C1CC(C(=O)Nc2ccc(-c3cn[nH]c3)cc2)Cc2ccccc21 (stereo not given) | 0 | 34 | 0 | 0
Cc1ccc(CNC(=O)CCNS(=O)(=O)c2ccc3[nH]c(=O)ccc3c2)cc1 | 0 | 0 | 0 | 0
CCc1ccc(Nc2ncc(C(=O)OC)c3ccccc23)cc1 | 0 | 0 | 4.0 | 0
CCOC(=O)N1CCN(C(=O)c2cc(-c3ccncc3)nc3ccccc23)CC1 | 0 | 52.0 | 0 | 0
O=C(CCCN1CC=C(n2c(=O)[nH]c3ccccc32)CC1)c1ccc(F)cc1 | 0 | 0 | 1.9! | 0
COc1cccc(-c2nnc3n2N=C(c2ccc(O)c(O)c2)CS3)c1 | 0 | 58 | 0 | 0
CCCNc1ccnc2c(-c3cccc(C(=O)O)c3)cnn12 | 0 | 103 | 0 | 0
COc1ccccc1C(=O)NN1C(=O)CCC1=O | 0 | 0 | 0 | 0
COC(=O)c1ccc(C)c(NS(=O)(=O)c2ccc(Cl)cc2)c1 | 0 | 54 | 0 | 0
Cc1ncc(CO)c(/C=N/NC(=O)CCCOc2ccc(Cl)cc2Cl)c1O | 0 | 55 | 0 | 0
COc1ccc(-n2nc(C(=O)Nc3cc(Cl)ccc3OC)c3ccccc3c2=O)c(OC)c1 | 0 | 0 | 0 | 0
Cc1cccc(C(=O)CN2CCN(S(=O)(=O)c3cc(Cl)ccc3Cl)CC2)c1 | 0 | 0 | 0 | 0
O=C(c1ccc(C(=O)n2nnc3ccccc32)cc1)n1nnc2ccccc21 | 0 | 0 | 0 | 0
COC(=O)c1sccc1NS(=O)(=O)c1cc(Cl)ccc1Cl | 0 | 0 | 0 | 0
CN1CCN(C(=O)c2ccc(-c3nc(NC4CC4)c4ncn(CCN5CCCC5=O)c4n3)cc2)CC1 | 0 | 0 | 0 | 0
CC1CCN(c2ccc3nc4ccccc4c(=O)n3n2)CC1 | 0 | 75.7 | 0 | 0
COc1cccc2sc(Nc3nc(-c4ccncc4)cs3)nc12 | 0 | 45 | 0 | 0
SMILES | MITF inh | TEAD-YAP block | FBW7 act | GPR151 activ
CCCCCSc1ncnc2c1c(-c1ccccc1)cn2-c1cccc(F)c1 | 0 | 0 | 0 | 0
O=C(NNC(=O)c1cc2cc(Br)ccc2oc1=O)c1ccc(O)cc1O | 0 | 34 | 0 | 0
Cc1nc(C(C)NC2CCN(c3cccc(NC(=O)c4ccncc4)c3)CC2)cs1 (stereo not given) | 0 | 0 | 0 | 0
Cc1cccc(N2CCN(C(=O)c3ccncc3)CC2)c1C | 0 | 50 | 0 | 0
CC(=O)c1ccc(NS(=O)(=O)c2cccc3nsnc23)cc1 | 0 | 0 | 0 | 0
CCOC(=O)C1CCN(C(=O)COCC(=O)N2CCC(C(=O)OCC)CC2)CC1 | 0 | 0 | 0 | 0
CCOC(=O)c1c(C)[nH]c(C)c1C(=O)COC(=O)C1=COCCO1 | 0 | 0 | 0 | 0
